Screening data from PubChem BioAssay.
TDP1 cell noCPT = qHTS for Inhibitors of human tyrosyl-DNA phosphodiesterase 1 (TDP1): qHTS in cells in absence of CPT; actives 15% (n = 420,000); DT40 Tdp1-/- hTDP1 cells, no CPT, ATP luminescence, 48 h; Potency, µM (doses to about 46.2 µM), inactives show top-dose activity change, negative = growth inhibition, most hits filed as inhibitors; also: potency is read from the fitted curve at half-maximal effect; nearly all actives have a fitted effect of over 55% in size
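No-CPT arm: Tdp1-/-;hTDP1 DT40 cells (400/well) plus compounds, incubated ≥48 hr at 37 °C. Readout CellTiter-Glo luminescence.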
ELG1 DNA repair = blocks ELG1-dependent DNA repair in HEK293T cells; HEK293T ELG1-luciferase reporter, luminescence, 16 h; DNA damage induced by 5-fluorouridine; Potency, µM (doses to about 46.1 µM), inactives show top-dose activity change, negative = inhibition, usual class: inhibitors; actives 2.3% (n = 330,000); also: potency is read from the fitted curve at half-maximal effect; nearly all actives have a fitted effect of over 55% in size
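Step one: seed 2,000 cells per well. Step two: pin-transfer compound or DMSO alongside 5-fluorouridine. Step three: incubate 16 hr, 37 °C, 5% CO2. Step four: add ONE-Glo, wait 30 min, read luminescence.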
HT1080NT lethal = kills 2HG-producing HT-1080-NT fibrosarcoma cells. HT-1080-NT fibrosarcoma viability, CellTiter-Glo ATP luminescence, 48 h. Potency, µM (doses to about 46.1 µM), for the others: at the top dose activity, negative = less viability, actives largely listed as cytotoxic. actives 1.6% (n = 360,000);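 also: NT is the 2HG producing partner of a matched IDH1 knockdown line; potency is read from the fitted curve at half-maximal effect; 0% = DMSO-treated cells and -100% = media-only wells without cells; nearly all actives have a fitted effect of over 55% in size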
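A 48-hour cytotoxicity screen used HT-1080-NT cells plated 2 hours before compound delivery. ATP-based CellTiter-Glo luminescence measured viability, normalized to DMSO and no-cell controls.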
IL-1B inflam inh = blocks inflammasome-driven IL-1 beta release | THP-1 LPS/ATP IL-1B secretion, AlphaLISA, 16 h; hits give low values | actives 4.7% (n = 360,000) | activity change, % at 57.5 µM; in the data active = activity change below about -50%; inconclusive = mostly about -30% to -49%
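Secreted IL-1B measured by AlphaLISA bead assay after 16 h compound exposure of THP-1 cells; compounds (final up to 57.5 uM) added 1 h before LPS (250 ng/mL) and ATP (1.25 mM) stimulation; lower signal means less secretion.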
HT1080 IDH1KD tx = kills HT-1080 cells with IDH1 knockdown. HT-1080 IDH1 knockdown viability, ATP luminescence, 48 h. Potency, µM (top dose mostly 46.1 µM), inactives show top-dose activity, negative = toxicity, usual class: cytotoxic. actives 2% (n = 360,000);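 also: potency is read from the fitted curve at half-maximal effect; 0% = DMSO wells and -100% = cell-free medium wells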
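Using the IDH1-knockdown HT-1080 line run in the same batch and compound series as the NT line, viability after 48 h at 37 °C was determined by CellTiter-Glo luminescence and expressed as % activity.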
DT40 TDP1 CPT = growth inhibition of DT40 Tdp1-/-;hTDP1 cells with camptothecin (screen for TDP1 inhibitors). chicken DT40 Tdp1-/-;hTDP1 cells + 20 nM CPT, ATP luminescence, 48 h. Potency, µM (doses to about 46.2 µM), for inactives: top-dose activity change, negative = growth inhibition, actives largely listed as inhibitors. actives 12% (n = 420,000). AID 686979; also: potency is read from the fitted curve at half-maximal effect; nearly all actives have a fitted effect of over 55% in size
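Chicken DT40 Tdp1-/- cells complemented with human TDP1, 400 cells/well, exposed to compounds plus 20 nM camptothecin for at least 48 h at 37 C; viability read as ATP content by CellTiter-Glo luminescence.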
Active calls of the source: *; ? = inconclusive; · = no result given; ! = repeats disagree; [ ] = remark or other dose. Hits are enriched below; roughly 19% of the tested compounds scored in any of these assays. Unless noted, calls follow the shape of the dose curve; as a rule, active = well fitted curve in the direction sought with a large enough effect; inconclusive = small, poorly fitted or top-dose-only effect, or another doubt; inactive = no such curve, though single readings can be large; an effect the other way counts as inactive or inconclusive. Unless noted, % is scaled to controls: 0 for no effect and ±100 for the full control effect.

SMILES	TDP1 cell noCPT	ELG1 DNA repair	HT1080NT lethal	IL-1B inflam inh	HT1080 IDH1KD tx	DT40 TDP1 CPT
Cc1ccc(NC(=O)N(Cc2cccs2)Cc2cc3cc4c(cc3[nH]c2=O)OCO4)cc1	·	21µM*	·	·	·	·
COC(=O)c1ccc(C(=O)N2CCCC(C)(C(=O)NS(=O)(=O)C3CC3)C2)cc1 (stereo not drawn)	1.5µM*	·	14%	33	9%	?
Cc1cc(/C=C(\C#N)C(=O)NCc2ccco2)c(C)n1-c1cccnc1	?	6%	6%	-25	-1%	-27%
CCc1ccc(CN2CCC(Oc3ccc(C(=O)N4CCCC4)cc3)CC2)cc1	?	-19%	-6%	0	-20%	18µM*
CS(=O)(=O)c1ccc(C(=O)OCC(=O)N2CCc3ccccc32)cc1[N+](=O)[O-]	4µM*	·	·	·	·	3.5µM*
CCN(CC)CCC(=O)NN	15%	10%	16%	5	15%	4%
CC(C)(C)c1ccc(C(=O)NCC(c2ccco2)S(=O)(=O)c2ccccc2)cc1 (stereo not drawn)	23µM*	·	·	·	·	18µM*
O=C(COC(=O)CCNS(=O)(=O)c1ccccc1)NC1CC1	1%	10%	1%	40	6%	3%
CC(C)C(=O)N1CCN(c2ccc(NC(=O)c3cccs3)cc2Cl)CC1	13µM*	12µM*	-16%	-83*	-11%	23µM*
CC(=O)Nc1ncc([N+](=O)[O-])s1	-12%	·	·	·	·	-21%
O=C(Nc1ccc(N2CCN(C(=O)c3cccs3)CC2)cc1)c1ccc(F)cc1	23µM*	18µM*	0%	·	3%	-25%
CCOC(=O)[C@]12CCCC=C1N(Cc1cccc3ccccc13)C(=O)[C@H](CC(=O)N1CCSCC1)C2	?	·	?	-5	-29%	?
COC(=O)/C(C#N)=C/c1c(N2CCN(c3ccccc3)CC2)nc2ccccn2c1=O	-25%	4%	2%	-7	1%	17%
CCOC(=O)c1ccc(NC(=O)C2=C(C)Nc3nc(SCc4ccc(Cl)cc4)nn3C2c2ccc(C)cc2)cc1 (stereo not drawn)	-3%	·	·	·	·	-15%
COCC(=O)Nc1cc(C(=O)N2CC3CCC2C3)c2c(c1)nc(-c1ccncc1)n2C (stereo not drawn)	-4%	·	·	·	·	9%[9.04 µM]
Cc1ccc(-c2sc(C(=O)Nc3ccc(Br)cc3)cc2CC(=O)O)cc1	-1%	·	·	·	·	2%
COc1ccccc1OCC(=O)NCCSCc1ccccc1Cl	18µM*	17%	-3%	-5	-1%	?
COc1ccc(OC)c(NC(=O)COC(=O)CSc2ccc(Cl)cc2)c1	-20%	0%	9%	5	-1%	-19%
CC(=O)c1c(C)[nH]c(C(=O)CN2CCN(S(=O)(=O)c3ccccc3F)CC2)c1C	?	12µM*	?	4	-1%	?
CCOC(=O)CC1(NC(=O)c2cc(COc3c(F)cccc3F)on2)CCCCC1	8.2µM*	-2%	-5%	-9	-5%	12µM*
O=C(O)c1cccnc1SC1CC(=O)N(c2ccc(OC(F)F)cc2)C1=O (stereo not drawn)	15µM*	1%	-1%	-11	5%	?
Cc1ccccc1-c1cccc(CN2CCc3nnc(C(C)NC(=O)c4cccnc4)n3CC2)c1 (stereo not drawn)	-5%	·	·	·	·	-5%
Cc1ccc(-c2noc(CNC(=O)COc3cc(C)c(Br)c(C)c3)n2)cc1	-7%	·	·	·	·	-2%
CC(=O)NCCNc1nc(NC(C)C)nc2ccsc12	4%	·	?	89	17%	5%
COc1cc(OC)cc(C(=O)NCC(=O)OCC(=O)NC2CCCc3ccccc32)c1 (stereo not drawn)	-18%	5%	7%	7	6%	-14%
SMILES	TDP1 cell noCPT	ELG1 DNA repair	HT1080NT lethal	IL-1B inflam inh	HT1080 IDH1KD tx	DT40 TDP1 CPT
O=C(CN(c1ccc(Cl)c(Cl)c1)S(=O)(=O)c1ccccc1)N1CCc2ccccc2C1	29µM*	-7%	-9%	-21	-29%	?
CCOC(=O)C1=C(C)NC2=C(C(=O)c3ccccc32)C1c1cccc2ccccc12 (stereo not drawn)	12µM*	-27%	-14%	-12	0%	?
NC(N)=NC(=O)c1nc(Cl)c(N2CCCCCC2)nc1N	7.1µM*	?	?	?	?	7.1µM*
Cc1cc(Cl)nc(SCC(=O)c2ccccc2)n1	14%	8%	9%	?	7%	-15%
COc1cccc(C(=O)NC(=S)Nc2ccc(N3CCCC3)cc2)c1	16µM*	-21%	-2%	-57*	0%[9.24 µM]	?
COc1ccc(C=O)c(-c2c(-c3ccccc3OC)sc3ccccc23)c1	?	·	?	5	?	?
CCOc1ccccc1-c1noc(CCC(=O)NC2CCCCC2)n1	-28%	-5%	0%	6	3%	-2%
COc1ccc(NC(=O)c2ccc(NC(=O)CN3CCN(c4ccc(O)cc4)CC3)cc2)cc1	?	·	-15%	9	?	-26%
CCN(CC(=O)Nc1c(F)cccc1F)C(=O)c1cccn1C	9%	·	9%	-6	6%	-2%
Cc1nc2ccccn2c1-c1csc(NCc2ccco2)n1	21µM*	?	-27%	?	-25%	13µM*
CC(C)[n+]1ccn(C2=C([O-])c3ccccc3C(=O)/C2=N\S(=O)(=O)c2ccccc2)c1	18µM*	23µM*	23µM*	·	23µM*	?
Cc1cc(C)n2nc(CNC(=O)c3ccccc3Cl)nc2n1	-10%	·	·	·	·	-17%
O=C(CSc1ncnc2c1cnn2-c1ccccc1)NC1CCS(=O)(=O)C1 (stereo not drawn)	8.2µM*	1%	11%	-11	9%	-28%
C(=C\c1ccccc1)/CN1CCN(C(c2cccc3ccccc23)c2nnnn2-c2ccc3c(c2)OCCO3)CC1 (stereo not drawn)	8.2µM*	·	-24%	-26	-25%	13µM*
Cn1nc(C(=O)NCCCN2CCCCC2)c2c1-c1ccccc1S(=O)(=O)C2	9%	2%	4%	20	0%	9%
